The values that follow come from PubChem BioAssay.

The source made the active and inactive calls.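 Rule for the calls, unless noted: active = fluorescence slope higher than the sample average by over 3 SD (cut at about -0.22 in these data, passing the limit was not always enough); inactive = the rest.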

For orientation: inhibition means the relative decrease from the control value, in per cent.

A short description of test [1]: inhibitors of TNFa-induced NFkB p65 translocation, primary screen, imaging, HUVEC, MLSMR starter and 10KST1 sets (AID 438;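 active = inhibition above 20% together with a positive visual image hit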;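 note: compound added about 3h40 before a 20 min TNFalpha stimulation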;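 for inhibition: signal is the nuclear over cytoplasmic p65 intensity ratio per well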). As to conditions: HUVEC TNFa-induced p65 nuclear translocation; cell count: measured here: nuclei count (cytotoxicity indicator), at 2.08 µM; inhibition: at 2 µM, stronger effect = higher value, 0% TNFa-plus-vehicle, 100% no-TNFa wells.
Test [2] can be described thus: inhibitors of mutant huntingtin aggregation, primary screen, imaging, exon1htt(103Q)mCFP cells, high-content imaging (AID 483;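 active = visual image review flags a hit and inhibition of aggregation exceeds 20%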;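 note: compound exposure lasted 3 days before fixation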;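 for nuclei count: percent of the per-plate median nuclei count of sample wells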). As to conditions: exon1htt(103Q)mCFP cell line, aggregate imaging, at 2 µM; inhibition of aggregation: stronger effect = higher value; nuclei count: measured here: cell count, toxicity.
Test [3] is described as follows: inhibitors of E-selectin induction by TNFa, primary screen, imaging, HUVEC, immunofluorescence, MLSMR starter and 10KST1 sets (AID 487;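 active = visually confirmed hit in the image check and inhibition above 20%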;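 for inhibition: signal is fraction of cell area covered by stained E-selectin grains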;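 for nuclei count: 100% = median nuclei count of all wells on the same plate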). As to conditions: HUVEC TNFalpha-induced E-selectin immunofluorescence imaging, at 2 µM; inhibition: stronger effect = higher value; nuclei count: measured here: cell number, toxicity.
Test [4] concerns the target Voltage-gated potassium channel subunit beta-2 (Rattus norvegicus) (UniProt P62483). Kind of test: KvBeta enzyme negative modulators, primary screen, biochemical, NADPH fluorescence (AID 622).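 Note: slope of raw intensity against log time taken from 70 to 1610 s.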 As to conditions: recombinant KvBeta, 4-cyanobenzaldehyde reduction, at 10 µM, stronger effect = higher value.
The target is the same in test [5]. The test is described as follows: KvBeta positive modulators, primary screen, biochemical, NADPH fluorescence (AID 623;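 active = NADPH fluorescence slope more negative than the mean of all samples by about 3 SD, 99.7% confidence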;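 note: fluorescence intensity change per second fitted from 20 to 320 s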). As to conditions: Recombinant KvBeta, NADPH fluorescence decrease slope, 10 min; at 10 µM; stronger effect = lower value.
The target in test [6] is Alpha-2C adrenergic receptor (Homo sapiens) (UniProt P18825). The test is described as follows: modulators of alpha2C/GIRK thallium flux, primary screen, cell-based, HEK293 alpha2C/GIRK1/2 (AID 624;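 active = fluorescence slope after compound addition differing from the mean of all screened samples at 99.7% confidence, in either direction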;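 note: slope of fluorescence ratio to pre-addition baseline per second over 15 to 24 s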). As to conditions: thallium flux BTC fluorescence, at 10 µM, actives lie on both sides.
Sequence of Alpha-2C adrenergic receptor (Homo sapiens) (P18825 whole entry, looked up): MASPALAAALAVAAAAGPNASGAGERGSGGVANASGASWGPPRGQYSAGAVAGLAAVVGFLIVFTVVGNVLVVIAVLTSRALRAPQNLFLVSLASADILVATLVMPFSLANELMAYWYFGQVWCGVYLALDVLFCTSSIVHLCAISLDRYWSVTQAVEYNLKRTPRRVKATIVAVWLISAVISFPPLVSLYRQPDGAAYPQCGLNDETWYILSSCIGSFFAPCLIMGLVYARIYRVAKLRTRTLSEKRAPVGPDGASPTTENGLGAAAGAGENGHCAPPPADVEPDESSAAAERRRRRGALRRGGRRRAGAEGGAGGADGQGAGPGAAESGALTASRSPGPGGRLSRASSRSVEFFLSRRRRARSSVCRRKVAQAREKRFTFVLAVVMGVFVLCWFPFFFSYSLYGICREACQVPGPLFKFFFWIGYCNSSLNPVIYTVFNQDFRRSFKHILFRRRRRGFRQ
Test [7] is described as follows: inhibitors of Sendai virus-induced IRF3 signaling, primary screen, TLR/RLR signaling modifier project, cell-based, Sendai virus stimulus, luciferase, 10K MLSCN set (AID 602276;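 active = inhibition at or above 50% at 10 µM; inactive = inhibition below 50%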;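 note: firefly luciferase from ISG56 promoter only with Renilla not read in this screen; 0% = Sendai virus plus DMSO and 100% = medium plus DMSO without virus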). As to conditions: HEK293 RL24 IRF3 luciferase reporter, at 10 µM, stronger effect = higher value.
The nature of test [8]: inhibitors of poly I:C-induced TLR3 signaling, primary screen, cell-based, poly I:C stimulus, luciferase, 10K MLSCN set (AID 602277;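 active = inhibition of the reporter signal at or above 50%; inactive = inhibition below 50%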). As to conditions: HEK293-TLR3 RL24 IRF3 luciferase reporter, at 10 µM, stronger effect = higher value. Background: A reporter such as luciferase makes a cellular process visible.

Sequence of Voltage-gated potassium channel subunit beta-2 (Rattus norvegicus) (P62483 whole entry, looked up): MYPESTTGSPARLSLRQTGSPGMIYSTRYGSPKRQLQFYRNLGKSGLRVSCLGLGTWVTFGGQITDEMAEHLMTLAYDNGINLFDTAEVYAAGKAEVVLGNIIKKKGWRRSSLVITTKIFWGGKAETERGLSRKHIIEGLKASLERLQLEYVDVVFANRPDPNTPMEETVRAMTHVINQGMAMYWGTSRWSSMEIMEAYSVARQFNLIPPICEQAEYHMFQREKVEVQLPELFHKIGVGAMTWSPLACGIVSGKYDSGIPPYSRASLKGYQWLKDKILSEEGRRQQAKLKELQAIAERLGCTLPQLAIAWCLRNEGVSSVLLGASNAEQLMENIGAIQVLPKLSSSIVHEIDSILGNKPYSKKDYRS

In the case of `COc1ccc(N2CCN(C(=O)C(C)(C)Oc3ccc(Cl)cc3)CC2)cc1`, the cell count in test [1] worked out at 651. The inhibition in test [1] is 5.8% (inactive); in test [3] it was 0% (inactive); in test [7], 2.83% (inactive); in test [8], 28.4% (inactive). Also, the inhibition of aggregation in test [2] was 4.4% (inactive). Further, the nuclei count in test [2] stood at 96.2%; in test [3] it was 111%. In test [4], the fluorescence slope was -0.564 (inactive). In addition, the NADPH fluorescence slope in test [5] was -4.3e-05 (inactive). Also, the slope in test [6] was 0.00674 (inactive).

In the case of `CCCCCCc1ccc(-c2ncc(N)cn2)cc1`, the cell count in test [1] is 478. Besides, the inhibition in test [1] was 3.5% (inactive); in test [3], -42.4% (inactive); in test [7], -9.96% (inactive); in test [8] it was -78.9% (inactive). The inhibition of aggregation in test [2] was 26.5% (inactive). The nuclei count amounted to 110% in test [2] and 109% in test [3]. Moreover, the fluorescence slope in test [4] is -0.509 (inactive). Besides, the NADPH fluorescence slope in test [5] is 6.3e-06 (inactive). Besides, the slope in test [6] is 0.00484 (inactive).

Turning to `COCCOC(=O)c1c(C)oc2ccc(NS(=O)(=O)c3ccc(F)cc3)cc12`, the cell count in test [1] is 381. Further, the inhibition in test [1] is 2.5% (inactive); in test [3], 30.2% (inactive); in test [7], 14.6% (inactive); in test [8], 25.3% (inactive). In addition, the inhibition of aggregation in test [2] is 4.7% (inactive). For the same compound, the nuclei count in test [2] is 123%; in test [3] it was 93%. For the same compound, the fluorescence slope in test [4] was -0.613 (inactive). For the same compound, the NADPH fluorescence slope in test [5] was 2.2e-06 (inactive). In addition, in test [6], the slope is 0.00626 (inactive).

As for `COc1ccc(S(=O)(=O)N(C)C2CCN(C)CC2)cc1`, the cell count in test [1] stood at 843. Moreover, the inhibition is -2.3% (inactive) in test [1], -73.5% (inactive) in test [3], 7.34% (inactive) in test [7] and 43.8% (inactive) in test [8]. Moreover, the inhibition of aggregation in test [2] was -6.3% (inactive). Besides, the nuclei count came out at 128% in test [2] and 114% in test [3]. Also, the fluorescence slope in test [4] was -0.548 (inactive). For the same compound, the NADPH fluorescence slope in test [5] was -5.5e-05 (inactive). In addition, the slope in test [6] was 0.00699 (inactive).

With `C=CCN1C(=O)C2(c3ccccc31)C1CCCC=C1C(C#N)=C(N)C2(C#N)C#N` (centres undefined), the cell count in test [1] is 752. The inhibition was -19.9% (inactive) in test [1], 41% (inactive) in test [3], -7.36% (inactive) in test [7] and -8.22% (inactive) in test [8]. Also, the inhibition of aggregation in test [2] was 10.4% (inactive). For the same compound, the nuclei count in test [2] stood at 110%; in test [3], 101%. In addition, the fluorescence slope in test [4] was -0.559 (inactive). In addition, the NADPH fluorescence slope in test [5] was -8.6e-06 (inactive). The slope in test [6] was 0.00492 (inactive).

For the compound `Cc1nc2ccc(Br)cn2c1NC(C)(C)C`, the cell count in test [1] was determined as 209. In addition, the inhibition in test [1] is 12.8% (inactive); in test [3] it was -2.7% (inactive); in test [7] it was -1.2% (inactive); in test [8] it was 3.15% (inactive). Also, the inhibition of aggregation in test [2] was -17.9% (inactive). Besides, the nuclei count in test [2] amounted to 103%; in test [3] it was 102%. Also, the fluorescence slope in test [4] is -0.531 (inactive). In addition, in test [5], the NADPH fluorescence slope was -2.1e-05 (inactive). For the same compound, the slope in test [6] is 0.00552 (inactive).

On to `CC(C)CNc1oc(-c2ccc(F)cc2)nc1C#N`, for which the cell count in test [1] was found to be 696. Also, the inhibition in test [1] was -2.9% (inactive); in test [3] it was -41.9% (inactive); in test [7] it was -4.19% (inactive); in test [8], 2.46% (inactive). In addition, the inhibition of aggregation in test [2] was -21% (inactive). The results for the nuclei count in test [2] and in test [3] were 108% and 118%, respectively. Moreover, the fluorescence slope in test [4] is -0.543 (inactive). In addition, the NADPH fluorescence slope in test [5] was -5e-06 (inactive). Moreover, the slope in test [6] is 0.00664 (inactive).

For `CCOC(=O)CSc1nc2c(c(-c3ccc(C)o3)c1C#N)CCCC2`, the cell count in test [1] amounted to 430. The inhibition in test [1] was -4.4% (inactive); in test [3] it was -63.3% (inactive); in test [7], 10.2% (inactive); in test [8] it was 18.3% (inactive). Also, in test [2], the inhibition of aggregation was -20.4% (inactive). For the same compound, the nuclei count in test [2] was determined as 100%; in test [3], 128%. In addition, the fluorescence slope in test [4] is -0.447 (inactive). In test [5], the NADPH fluorescence slope was -9.4e-05 (inactive). Moreover, the slope in test [6] is 0.00861 (inactive).

As to `CC(C)(O)C#Cc1ccc(C(=O)N2CCN(C(=O)c3ccco3)CC2)cc1`, the cell count in test [1] amounted to 547. In addition, the inhibition in test [1] is -7.8% (inactive); in test [3], 45.3% (inactive); in test [7], 16.5% (inactive); in test [8], 13.5% (inactive). The inhibition of aggregation in test [2] was -25.3% (inactive). Moreover, the nuclei count in test [2] is 121%; in test [3], 133%. In addition, the fluorescence slope in test [4] was -0.51 (inactive). In addition, the NADPH fluorescence slope in test [5] was -3.3e-05 (inactive). Further, in test [6], the slope was 0.00463 (inactive).

As to `COc1ccc(-c2[nH]c(-c3cccc(OC)c3)nc2SCC(=O)NCc2ccco2)cc1`, the cell count in test [1] amounted to 672. The inhibition in test [1] is 10.5% (inactive); in test [3], -5.4% (inactive); in test [7] it was 10.3% (inactive); in test [8] it was 4.41% (inactive). Besides, the inhibition of aggregation in test [2] was 5.3% (inactive). For the same compound, the nuclei count in test [2] worked out at 102%; in test [3], 124%. In addition, the fluorescence slope in test [4] was -0.484 (inactive). In addition, in test [5], the NADPH fluorescence slope is -1.7e-05 (inactive). Also, in test [6], the slope was 0.00547 (inactive).

Consider `COc1cc(C2N=C(c3ccccc3)NO2)cc(Br)c1O` (centres undefined), for which the cell count in test [1] amounted to 770. Further, the inhibition in test [1] is 4.6% (inactive); in test [3], -121% (inactive); in test [7], -15.8% (inactive); in test [8], -15.1% (inactive). For the same compound, in test [2], the inhibition of aggregation is -13.7% (inactive). In addition, the nuclei count in test [2] was 94.3%; in test [3], 108%. Also, the fluorescence slope in test [4] was -0.546 (inactive). In addition, the NADPH fluorescence slope in test [5] was 2.2e-05 (inactive). Moreover, the slope in test [6] is 0.00675 (inactive).

For `Cc1nc2c(-c3ccccc3)c(C)nn2c(C)c1CCC(=O)NCc1ccco1`, the cell count in test [1] was 545. The inhibition in test [1] was -1.1% (inactive); in test [3], -61.2% (inactive); in test [7] it was 9.03% (inactive); in test [8], 31.1% (inactive). For the same compound, the inhibition of aggregation in test [2] was -8.9% (inactive). The nuclei count in test [2] was 84.3%; in test [3], 102%. Further, the fluorescence slope in test [4] was -0.584 (inactive). Further, in test [5], the NADPH fluorescence slope was 1.5e-05 (inactive). Further, the slope in test [6] is 0.00663 (inactive).

Turning to `O=C1c2ccccc2C(Nc2ccc3c(c2)OCCO3)N1Cc1ccc2c(c1)OCO2` (centres undefined), the cell count in test [1] is 597. The inhibition was 3.4% (inactive) in test [1], -14.2% (inactive) in test [3], 3.99% (inactive) in test [7] and 50.1% (active) in test [8]. The inhibition of aggregation in test [2] is -2.8% (inactive). Besides, the nuclei count in test [2] amounted to 102%; in test [3] it was 106%. Also, the fluorescence slope in test [4] was -0.553 (inactive). The NADPH fluorescence slope in test [5] is -5e-05 (inactive). Also, in test [6], the slope was 0.00464 (inactive).

In the case of `CCN1CCN(Cc2nc3c(c(=O)[nH]c(=O)n3C)n2Cc2ccccc2Cl)CC1`, the cell count in test [1] was found to be 584. The inhibition in test [1] is 1% (inactive); in test [3] it was -20.8% (inactive); in test [7] it was 9.74% (inactive); in test [8], 29% (inactive). Moreover, the inhibition of aggregation in test [2] is 7.9% (inactive). Further, the nuclei count came out at 71.4% in test [2] and 95.5% in test [3]. The fluorescence slope in test [4] is -0.583 (inactive). In addition, in test [5], the NADPH fluorescence slope is -3.1e-05 (inactive). For the same compound, in test [6], the slope is 0.00512 (inactive).
